Experimental data as given in PubChem BioAssay (NCATS).
Results filed as inconclusive are left out. Unmarked numbers belong to inactive results. The source made the active and inactive calls. Calls come from the whole dose curve; as a rule, active = well fitted inhibition curve with a large enough effect; inconclusive = small, poorly fitted or top-dose-only effect; inactive = flat fitted curve, though single readings scatter.

Assay: P-glycoprotein substrates identified in KB-8-5-11 adenocarcinoma cell line, qHTS therapeutic library screen (AID 1346987); note: nearly all actives have a fitted effect of over 65% in size
Settings: KB-8-5-11 (P-gp overexpressing) viability, CellTiter-Glo, 72 h; series mostly up to 44.5 µM; activity change, negative = cytotoxicity: at the top concentration
How it was run: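 Compounds are pinned in dose-response onto KB-8-5-11 cells (500 cells/well, colchicine-free medium) and left 72 h at 37 degree C. CellTiter-Glo luminescence then yields AC50 values.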
% is set by controls: 0 for no effect and ±100 for the full control effect.

Row | SMILES | outcome | activity change, negative = cytotoxicity
1 | CC[C@@H]1C[C@]1(NC(=O)[C@@H]1C[C@@H]2CN1C(=O)[C@H](C(C)(C)C)NC(=O)OCC(C)(C)CCCCc1cccc3c1CN(C3)C(=O)O2)C(=O)NS(=O)(=O)C1CC1 | inactive | 
2 | CC(C)c1c(O)ccc2c1CC[C@H]1C(C)(C)CCC[C@]21C |  | -18.1%
3 | C=C1CCC2C(C)(C(=O)O)CCCC2(C)C1CCC1=CCOC1=O (stereo unspecified) |  | 9.62%
4 | O=C(NCCCNC(=O)c1ccc[nH]c1=O)c1cc(-c2ccccc2)on1 |  | -19.4%
5 | Nc1nc2c(s1)CCN(Cc1ccc(Cl)cc1)CC2 |  | 4.43%
6 | CC(C)c1cc(-c2ccc(F)c3ccccc23)nc(N)n1 |  | -13.8%
